Screening data (PubChem)
Sampled rows, rich in hits. Any-hit rate of the full collection: about 21%.
Sm TGR inh: inhibitors of Schistosoma mansoni thioredoxin glutathione reductase. Potency, µM (series often up to 114 µM), for the others: top-dose activity change, negative = inhibition, hits mostly inhibitors. purified TGR, DTNB reduction, TNB absorbance 405 nm. 360,000 compounds, 3% hits. AID 485364; note: potency is the fitted concentration of half-maximal effect; % is set by controls: 0 for no effect and ±100 for the full control effect; nearly all actives have a fitted effect of over 60% in size
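Kinetic colorimetric format: TGR-catalysed, NADPH-driven DTNB reduction monitored via TNB absorbance. Enzyme dispensed at 20 nM; compound exposure 15 min at room temperature before reaction start.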
Shiga toxin inh: inhibitors of Shiga toxin in Vero cells | 290,000 compounds, 9.2% hits | inhibition, % at 38.7 µM | AID 2315 | Vero cells, Shiga toxin protein synthesis inhibition reporter; in the data active = inhibition mostly above about 28%, no sharp cut-off; inactive = mostly below about 43%; note: 0% is about no effect
Pf growth 96h: P. falciparum growth inhibition at 96 hour, primary screen for plastid delayed-death inhibitors. P. falciparum luciferase reporter growth, 96 h. Potency, µM (top dose mostly 28.7 µM), without a hit: at the highest dose activity change, negative = inhibition, usual class: inhibitors. 320,000 compounds, 6.9% hits. AID 504834; note: potency is the fitted concentration of half-maximal effect; % is set by controls: 0 for no effect and ±100 for the full control effect
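P. falciparum expressing integrated firefly luciferase grown in erythrocytes (2% hematocrit, 0.05% parasitemia final) with compounds for 96 hours at 37 C, 5% CO2. Growth inhibition read as loss of luminescence after adding luciferase detection reagent.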
Cycloheximide cs: counter-screen hit for Shiga toxin inhibitors, cycloheximide | cell reporter, cycloheximide protein synthesis inhibition counterscreen | max response, % | 300,000 compounds, 12% hits | AID 2314; in the data active = max response mostly above about 13%, no sharp cut-off; inactive = mostly below about 14%; note: read at 38.3 µM for the half of the compounds with a filed dose; 0% is about no effect
NS1 function inh: influenza NS1 inhibition; 270,000 compounds, 0.4% hits; Potency, µM (highest dose often 46.1 µM), for inactives: top-dose activity, positive = more growth; calls by dose curve; note: potency is the fitted concentration of half-maximal effect; actives are rising curves; nearly all actives have a fitted effect of over 50% in size
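S. cerevisiae expressing influenza A NS1, grown in glucose, washed, then diluted 1:100 into pH 6.0 -URA galactose medium with 23 nl compound. Growth recovery read as OD600; NS1-free strain serves as control.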
Pf growth 48h: inhibits P. falciparum growth in the first generation, 48 h | P. falciparum luciferase growth in erythrocytes, 48 h | Potency, µM (titrated, usually from 28.7 µM), inactives show at the highest dose activity change, negative = inhibition, usual class: inhibitors | 310,000 compounds, 5.9% hits; note: potency is the fitted concentration of half-maximal effect; % is set by controls: 0 for no effect and ±100 for the full control effect
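Luciferase-expressing P. falciparum in infected erythrocytes (2% hematocrit, 0.1% parasitemia final) in RPMI 1640/0.5% Albumax were exposed to compound for 48 hours at 37 C, 5% CO2; growth read as luminescence.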
The depositor's hits bear a star. Unless noted, calls come from the whole dose curve; as a rule, active = well fitted curve in the direction sought with a large enough effect; inconclusive = small, poorly fitted or top-dose-only effect, or another doubt; inactive = no such curve, though single readings can be large; an effect the other way counts as inactive or inconclusive.

Results for COc1ccc(NC(=O)/C(C#N)=C/c2cc(C)n(-c3ccc(F)cc3)c2C)cc1 ?
Sm TGR inh: -5%

How did Cc1ccc(C(C)C)c(OCC(=O)Nc2cccc(S(=O)(=O)NC3=NCCCCC3)c2)c1 do in these assays?
Sm TGR inh: 0%; Shiga toxin inh: -30; Pf growth 96h: -2%; Cycloheximide cs: 5; NS1 function inh: 8%; Pf growth 48h: -22%

How did COc1ccc2c(Sc3ccc(C)cc3)c(C(=O)NCc3ccc(F)cc3)[nH]c2c1 do in these assays?
Sm TGR inh: 45µM*

Results for COCCOc1cc(NC(=O)CS(=O)CC(=O)N(C)C)c(Cl)cc1Cl (stereo not drawn) ?
Sm TGR inh: 5%; Shiga toxin inh: -14; Pf growth 96h: inconclusive; Cycloheximide cs: -3; NS1 function inh: 1%; Pf growth 48h: 36%

Results for CCN(CC)CCNC(=O)c1ccc(NC(=O)c2ccc(Cl)c(S(=O)(=O)N3CCCCCC3)c2)cc1 ?
Sm TGR inh: 6%; Shiga toxin inh: 14; Pf growth 96h: -58%; Cycloheximide cs: 1; NS1 function inh: 5%; Pf growth 48h: 1.7µM*

Results for COc1ccc(OC)c(CN2CCN(C(=O)CNC(=O)c3ccc(C(C)(C)C)cc3)CC2)c1 ?
Sm TGR inh: -12%; Pf growth 96h: 12µM*; Pf growth 48h: inconclusive

How did CS(=O)(=O)c1ccc(C(=O)Nc2ccc(S(=O)(=O)N3CCCCC3)cc2)cc1 do in these assays?
Sm TGR inh: -1%; Pf growth 96h: inconclusive; Pf growth 48h: inconclusive

Results for CC(=O)N1CCc2cc(S(=O)(=O)NC(Cc3ccccc3)C(=O)Nc3ccc(C)cc3C)ccc21 (stereo not drawn) ?
Sm TGR inh: -1%

Results for O=C(CCCNS(=O)(=O)c1ccc(Cl)c(Cl)c1)NCCc1ccccn1 ?
Sm TGR inh: 6%; Shiga toxin inh: -14; Pf growth 96h: -9%; Cycloheximide cs: -1; NS1 function inh: -2%; Pf growth 48h: inconclusive

Results for CCOc1ccc(OCC)c(NC(=O)CN2CCN(c3cccc(C)c3)C(C)C2)c1 (stereo not drawn) ?
Sm TGR inh: 15%; Shiga toxin inh: -10; Pf growth 96h: inconclusive; Cycloheximide cs: -2; NS1 function inh: -41%; Pf growth 48h: 13µM*

What do the screens show for `CCOC(=O)CCn1nnc(N)n1`?
Sm TGR inh: 1%; Shiga toxin inh: 4; Pf growth 96h: 10µM*; Cycloheximide cs: -3; NS1 function inh: 0%; Pf growth 48h: 4%

How did Cc1cc(C)cc(OCC(=O)NNC(=S)NC(=O)C2CC2)c1 do in these assays?
Sm TGR inh: 3%; Shiga toxin inh: -8; Pf growth 96h: inconclusive; Cycloheximide cs: 2; NS1 function inh: -112%; Pf growth 48h: 11%

Results for COc1ccc(OC)c2sc(NC(=O)C(C)C)nc12 ?
Sm TGR inh: 8%; Shiga toxin inh: 8; Pf growth 96h: 1%; Cycloheximide cs: 13; NS1 function inh: inconclusive; Pf growth 48h: 10%

How did CS(=O)(=O)c1nc(S(=O)(=O)c2ccc(Cl)cc2)c(N2CCCCCC2)s1 do in these assays?
Sm TGR inh: -13%; Shiga toxin inh: 12; Pf growth 96h: 13µM*; Cycloheximide cs: -3; NS1 function inh: 7%; Pf growth 48h: inconclusive

How did CCOc1ccccc1C1Nc2ccccc2-c2nnc(SCc3ccccc3)nc2O1 (stereo not drawn) do in these assays?
Sm TGR inh: 2%

Results for O=C1c2ccccc2NC(c2ccc(-c3ccccc3F)o2)N1O (stereo not drawn) ?
Sm TGR inh: inconclusive; Pf growth 96h: 4%; Pf growth 48h: 57%
